Bioassay records: PubChem, several laboratories
SENP7 inh: blocks the human protease SENP7; Q9BQF6; recombinant SENP7, Z-RLRGG-aminoluciferin luminescence, 40 min; inhibition, % at 5 µM; 330,000 compounds, 1.5% hits;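 active means inhibition above about 50% at the single test dose, limit read from the data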;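 further: plate controls were DMSO with enzyme for no effect and no enzyme buffer wells for full effect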
Platelet DG rel: modulates dense granule release in human platelets; human platelet-rich plasma, SFLLRN dense granule ATP release, luminescence; inhibition, %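 (compounds screened at 7.5 µM in platelet-rich plasma)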; 300,000 compounds, 0.22% hits; AID 1663;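 active means mean replicate score, as percent of positive control, at or above 50; inconclusive means mean below 50 but at least one replicate at or above 50; inactive means mean and every replicate below 50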
SENP8 block-1: blocks human SENP8 cleavage of Nedd8 substrate; Q96LD8; inhibition, % at 20 µM; recombinant SENP8, Nedd8 substrate fluorescence; AID 602440; 360,000 compounds, 0.64% hits; in the data active means inhibition mostly above about 40%, no sharp cut-off; inactive means mostly below about 27%
Target sequence (Q96LD8 whole entry, looked up): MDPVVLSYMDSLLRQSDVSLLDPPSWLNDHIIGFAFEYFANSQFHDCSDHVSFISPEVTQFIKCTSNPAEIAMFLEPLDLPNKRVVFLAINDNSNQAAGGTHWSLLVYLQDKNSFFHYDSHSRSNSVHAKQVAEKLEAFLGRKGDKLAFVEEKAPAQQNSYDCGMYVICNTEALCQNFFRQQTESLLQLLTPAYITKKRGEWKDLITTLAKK
SENP8 block-2: blocks the human protease SENP8. 330,000 compounds, 1.2% hits. inhibition, % at 10 µM. purified SENP8, Z-RLRGG-aminoluciferin cleavage, luminescence. Q96LD8; in the data active means inhibition above about 50%
SENP6 block: SENP6 protease inhibition; Q9GZR1; Recombinant SENP6 catalytic domain, aminoluciferin luminescence; inhibition, % at 10 µM; 330,000 compounds, 1.8% hits; AID 2599;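 active means inhibition above about 50% at the single tested dose, limit read from the data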;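 further: plate controls were DMSO wells with enzyme for no effect and DMSO wells lacking enzyme for full effect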
SENP8 confirm: confirmation of human SENP8 protease inhibitors | shares compounds with SENP7 inh | Recombinant SENP8, Z-RLRGG-aminoluciferin luminescence, 60 min | inhibition, % at 12.5 µM | 6,200 compounds, 40% hits | AID 488912;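 active means mean inhibition across replicates above about 50%, limit read from the data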
SENP6 conf: confirmation of human SENP6 protease inhibitors. recombinant SENP6, Z-RLRGG-aminoluciferin luminescence. shares compounds with SENP7 inh. inhibition, % at 12.5 µM. 6,200 compounds, 58% hits
SENP7 confirm: confirmation of human SENP7 protease inhibitors; 6,200 compounds, 69% hits; inhibition, % at 12.5 µM; recombinant SENP7, Z-RLRGG-aminoluciferin luminescence, 40 min; shares compounds with SENP7 inh
Casp3 SENP sel: selectivity test for SENP inhibitors: human caspase-3 inhibition; shares compounds with SENP7 inh; purified caspase-3, Z-DEVD-aminoluciferin luminescence, 60 min; inhibition, % at 12.5 µM; 6,200 compounds, 60% hits; AID 488918;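 active means mean inhibition above about 50%, limit read from the data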;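 further: plate controls were enzyme with DMSO for no effect and wells without caspase-3 for full effect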
Target sequence (P42574 28-227 limits assumed): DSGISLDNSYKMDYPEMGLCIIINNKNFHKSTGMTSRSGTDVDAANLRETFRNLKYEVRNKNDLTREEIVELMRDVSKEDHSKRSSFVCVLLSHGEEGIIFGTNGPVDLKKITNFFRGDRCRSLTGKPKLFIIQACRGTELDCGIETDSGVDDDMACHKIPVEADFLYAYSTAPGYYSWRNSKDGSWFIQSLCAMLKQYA
Luc interf: luminescence interference (SENP counter-screen) | shares compounds with SENP7 inh | Pre-incubated SENP8/Z-RLRGG-aminoluciferin, luciferase luminescence interference | inhibition, % at 12.5 µM | 6,200 compounds, 39% hits;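 active means mean inhibition above about 50% when retested at one dose, limit read from the data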;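 further: plate controls were DMSO wells with completed reaction for no effect and substrate without enzyme for full effect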
* = called active by the depositor; i = inactive; ? = inconclusive; . = no result given. The list is not random: actives were taken first. Their share in the collection is about 2.4%.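 How the source made its calls, unless noted: active means mean inhibition above about 50% in the one-dose retest (limit read from the data); inactive means the rest.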

SMILES	SENP7 inh	Platelet DG rel	SENP8 block-1	SENP8 block-2	SENP6 block	SENP8 confirm	SENP6 conf	SENP7 confirm	Casp3 SENP sel	Luc interf
c1ccc(Cc2ccc(OCCn3cncn3)cc2)cc1	-6	4	21	-6	-5	.	.	.	.	.
O=C(Nc1nc2ccccc2s1)c1ccc(Cl)s1	82*	4	-289	67*	77*	14	50	51*	41	17
CN(C)C(=O)c1sccc1Oc1ccc(F)cc1[N+](=O)[O-]	-2	-7	13	8	2	.	.	.	.	.
CN1CCCN(C(=O)c2cc(-c3cccc4ccccc34)nc3ccccc23)CC1	5	-1	-433	2	-6	.	.	.	.	.
O=C(Nc1cccc(Cl)c1)Nc1ccc2c(c1)OCO2	75*	4	23	61*	83*	28	77*	94*	56*	21
O=C1CCCN1CCCNS(=O)(=O)c1ccc(F)cc1F	1	5	14	1	0	.	.	.	.	.
CN(CC(=O)Nc1sccc1C(N)=O)S(=O)(=O)c1ccc(Cl)cc1	11	.	-10	2	-2	.	.	.	.	.
Cc1ccc2c(c1)c1c3n2CCN(C(=O)CN2CCN(C)CC2)C3CCC1 (stereo not given)	6	-4	-118	1	3	.	.	.	.	.
C/C(=N\OCC(=O)OCC(=O)NC(=O)c1ccccc1)c1ccc2c(c1)OCO2	1	-7	14	-3	3	.	.	.	.	.
O=C(NC1=NCCS1)c1cc2ccccc2o1	60*	12	9	34	53*	47	48	81*	77*	58*
CO/N=C/C(C(C)=O)C(=O)Nc1ccc(Cl)cc1Cl (stereo not given)	-4	-1	9	10	56*	12	15	46	26	16
Cc1[nH]n(-c2ccc([N+](=O)[O-])cc2)c(=O)c1C=NCCc1ccc(S(N)(=O)=O)cc1	-6	2	12	10	14	.	.	.	.	.
CN(C(=O)COC(=O)c1cccnc1Nc1ccccc1F)C1CCS(=O)(=O)C1 (stereo not given)	56*	-1	-20	23	58*	37	37	74*	75*	53*
Cc1ccc2ccccc2c1NC(=O)CNCc1ccccc1	.	.	0	.	.	.	.	.	.	.
O=C(O/N=C/c1ccc(Br)cc1)c1ccc(F)cc1	76*	-1	-6	26	41	-2	-10	21	29	0
CC1CN(C2=Nc3cccc4cccc2c34)CC(C)O1 (stereo not given)	10	1	-66	21	45	.	.	.	.	.
N/C(=N\OC(=O)c1cccc(F)c1)c1ccccc1	95*	9	13	77*	91*	83*	85*	97*	92*	78*
Cc1ccc(-c2nc3n(n2)Cc2ccccc2-3)cc1	99*	18	14	96*	97*	80*	91*	103*	98*	68*
COc1cccc(C(=O)Nc2nc3ccccc3[nH]2)c1	95*	31	-1	90*	94*	6	93*	102*	96*	17
CCN(C(=O)c1ccc(Cl)c(S(=O)(=O)Nc2c(C)n(C)n(-c3ccccc3)c2=O)c1)c1ccccc1	-5	.	12	-11	-17	.	.	.	.	.
NC(=O)c1c(NC(=O)C2c3ccccc3Oc3ccccc32)sc2c1CCCCC2	-9	-16	-17	-13	-18	.	.	.	.	.
C=CCNC(=S)Nc1ccc(C(N)=O)cc1	5	-1	19	9	9	.	.	.	.	.
Cc1ccc(-c2noc(-c3cccs3)n2)cc1	-5	9	10	95*	95*	14	97*	103*	90*	70*
CCOc1ccc2nc(NC(=O)Cc3cccs3)sc2c1	47	-11	0	26	64*	57*	54*	80*	32	14
COc1cccc(CNc2ccc(Br)cn2)c1O	16	0	19	7	32	.	.	.	.	.
SMILES	SENP7 inh	Platelet DG rel	SENP8 block-1	SENP8 block-2	SENP6 block	SENP8 confirm	SENP6 conf	SENP7 confirm	Casp3 SENP sel	Luc interf
CN(C)Cc1cc(C(C)(C)C)cc(C(C)(C)C)c1O	2	2	18	8	2	.	.	.	.	.
CN=c1scc(-c2cccs2)n1/N=C/c1ccc(O)c(O)c1O	57*	60*	30	82*	79*	95*	95*	99*	80*	82*
COc1ccc(/C=N/Nc2cc(C)nc(N)n2)cc1	3	30	5	-7	-23	.	.	.	.	.
O=C(Nc1ccc(Cl)cc1Cl)c1ccc(Br)o1	46	2	33	55*	69*	-26	-15	2	-6	-6
N#C/C(=N\Nc1cccc(Cl)c1)C(=O)c1ccccc1	15	3	31	69*	87*	-22	74*	76*	20	72*
O=C(CSc1nnc(-c2ccccc2Cl)o1)N1CCOCC1	0	0	14	-5	-11	.	.	.	.	.
O=C1/C(=C\c2ccc(O)c(O)c2)SC(=S)N1Cc1ccccc1	-8	-11	36*	47	55*	70*	69*	72*	18	49
CC1CCc2nc(NC(=O)c3ccco3)sc2C1 (stereo not given)	80*	11	2	79*	87*	88*	88*	98*	89*	46
O=C(Nc1cccc2nsnc12)c1ccc2c(c1)OCCO2	-20	1	-273	66*	77*	11	83*	98*	88*	27
Cc1cccc(NC(=O)N2CCCC2C(=O)Nc2ccccc2)c1 (stereo not given)	4	-1	3	8	10	.	.	.	.	.
Cc1cc2nc(-c3ccc(SCC(=O)NC(C)C)nc3)[nH]c2cc1C	11	16	.	1	8	.	.	.	.	.
FC(F)(F)c1cccc(CNC2c3ccccc3-c3ccccc32)c1	4	-3	10	5	-12	.	.	.	.	.
Oc1c(C=Nc2ccccc2)sc2ccccc12	101*	45	-105	97*	97*	92*	100*	103*	98*	16
CCN1C(=O)c2cccc3c(S(=O)(=O)Nc4ncccc4C)ccc1c23	64*	-5	-300	-5	5	-24	-15	-13	-11	-6
CCCN(CC(=O)Nc1ccccc1C)C(=O)c1ccc(=O)n(Cc2ccccc2)n1	1	-9	18	-3	-7	.	.	.	.	.
c1ccc(C2=NNC(=NC3CC3)SC2)cc1	93*	32	10	94*	93*	96*	97*	102*	98*	95*
CCCCNC(=O)C[C@@H]1C[C@@]2(C(=O)OC)CCCCC=C2N(Cc2ccc3c(c2)OCO3)C1=O	.	.	32	.	.	.	.	.	.	.
CCc1ccc(C(=O)Nc2nc(C)cs2)s1	82*	-36	-17	63*	76*	77*	73*	93*	78*	77*
